# Measured values reported in PubChem BioAssay (EPA / NIEHS).
# “And” between values parts separate entries of the source, which are not always exact repeats. Equal values may be shown once. Records with an inconclusive call do not appear. The source made the active and inactive calls. The calls were made as follows, unless noted: active = hit-call score of the fitted dose curve at least 0.9, where 1 is the maximum; inactive = score below 0.9.
# Experiments:
# [1] = read-out: Intercellular Adhesion Molecule 1 (ICAM1), ICAM1 (gene 3383); test: BSK_3C_ICAM1: BioMAP Diversity Plus: 3C Assay for Intercellular Adhesion Molecule 1 (ICAM1) Biomarker Activity (AID 2283003); conditions: primary human endothelial cells (HUVEC); actives raise or lower the signal
# How it was run: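 ELISA readout of ICAM1 in human umbilical vein endothelial cells in the 3C system, taken 24 h post-dose. Gain or loss of signal versus DMSO was fitted in both directions, with SRB total-protein staining run in parallel.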
# [2] = BSK_3C_Proliferation: Cell Proliferation Assessment in the BioMAP Diversity Plus: 3C Assay (AID 2283006); conditions: primary human endothelial cells (HUVEC);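 as to AC50: potency may reflect either rise or fall in cell number versus DMSO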
# How it was run: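 Proliferation as total protein: sulforhodamine B (0.1%) stain of TCA-fixed subconfluent human umbilical vein endothelial cells, absorbance 560 nm, 48 h after dosing. Activity fitted in both directions against DMSO baseline.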
# [3] = molecular target: Peroxisome proliferator-activated receptor gamma (Homo sapiens) (UniProt P37231); test: ATG_PPARg_TRANS: Attagene TRANS-FACTORIAL HepG2 Assay for human Peroxisome Proliferator-activated Receptor-gamma (PPARg) (AID 2283007; active = hit-call score of the fitted dose curve at least 0.9, where 1 is the maximum)
# Peroxisome proliferator-activated receptor gamma (Homo sapiens), sequence (P37231 whole entry, looked up, the tested form may be a part): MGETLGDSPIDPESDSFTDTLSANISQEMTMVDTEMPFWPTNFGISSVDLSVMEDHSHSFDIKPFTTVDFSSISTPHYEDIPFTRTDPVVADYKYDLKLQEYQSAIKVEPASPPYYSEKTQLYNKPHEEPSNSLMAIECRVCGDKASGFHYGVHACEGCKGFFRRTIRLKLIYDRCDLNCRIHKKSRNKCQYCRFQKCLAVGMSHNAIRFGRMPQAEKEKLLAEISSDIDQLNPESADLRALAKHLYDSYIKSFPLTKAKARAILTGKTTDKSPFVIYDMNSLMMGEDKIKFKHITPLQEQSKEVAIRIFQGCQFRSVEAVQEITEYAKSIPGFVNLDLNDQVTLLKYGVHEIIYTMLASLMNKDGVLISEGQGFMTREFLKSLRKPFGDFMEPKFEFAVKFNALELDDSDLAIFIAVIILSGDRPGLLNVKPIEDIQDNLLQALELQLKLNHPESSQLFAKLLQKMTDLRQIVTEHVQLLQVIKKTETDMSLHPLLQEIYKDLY
# How it was run: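 Transient transfection of HepG2 with GAL4-UAS-driven reporter units; chemical dosing 24 h; total RNA → oligo(dT) RT → PCR with reporter primers → 6-FAM primer extension → HpaI digest 2 h 37 C → capillary electrophoresis. Positive direction vs DMSO.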
# [4] = molecular target: Nuclear receptor subfamily 1 group I member 2 (Homo sapiens) (UniProt O75469); test: ATG_PXR_TRANS: Attagene TRANS-FACTORIAL HepG2 Assay for human Pregnane X Receptor (PXR) (AID 2283008; active = hit-call score of the fitted dose curve at least 0.9, where 1 is the maximum)
# Nuclear receptor subfamily 1 group I member 2 (Homo sapiens), sequence (O75469 whole entry, looked up, the tested form may be a part): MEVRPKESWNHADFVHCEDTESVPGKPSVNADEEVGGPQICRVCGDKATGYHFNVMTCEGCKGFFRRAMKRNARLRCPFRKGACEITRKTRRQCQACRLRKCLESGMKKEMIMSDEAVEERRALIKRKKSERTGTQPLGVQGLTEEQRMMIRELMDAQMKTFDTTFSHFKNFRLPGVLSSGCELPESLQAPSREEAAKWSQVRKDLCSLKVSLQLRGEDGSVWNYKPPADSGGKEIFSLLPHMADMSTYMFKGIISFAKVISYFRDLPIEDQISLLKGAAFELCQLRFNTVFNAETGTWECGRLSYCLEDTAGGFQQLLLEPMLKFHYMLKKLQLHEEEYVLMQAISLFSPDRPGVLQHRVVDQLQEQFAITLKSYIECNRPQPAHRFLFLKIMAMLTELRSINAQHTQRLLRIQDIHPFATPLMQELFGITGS
# How it was run: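 HepG2 transfected (FuGene 6) with GAL4-UAS reporter units + PXR-Gal4 chimera; dosed 24 h. Total RNA → oligo(dT) RT → PCR → 6-FAM primer extension → HpaI cut → CE. Gain-of-signal vs DMSO.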
# [5] = molecular target: human RAR-related Orphan Receptor beta (RORb), RORB (gene 6096) (UniProt Q92753); test: ATG_RORb_TRANS: Attagene TRANS-FACTORIAL HepG2 Assay for human RAR-related Orphan Receptor beta (RORb) (AID 2283010; active = hit-call score of the fitted dose curve at least 0.9, where 1 is the maximum)
# human RAR-related Orphan Receptor beta (RORb), RORB (gene 6096), sequence (Q92753 whole entry, looked up, the tested form may be a part): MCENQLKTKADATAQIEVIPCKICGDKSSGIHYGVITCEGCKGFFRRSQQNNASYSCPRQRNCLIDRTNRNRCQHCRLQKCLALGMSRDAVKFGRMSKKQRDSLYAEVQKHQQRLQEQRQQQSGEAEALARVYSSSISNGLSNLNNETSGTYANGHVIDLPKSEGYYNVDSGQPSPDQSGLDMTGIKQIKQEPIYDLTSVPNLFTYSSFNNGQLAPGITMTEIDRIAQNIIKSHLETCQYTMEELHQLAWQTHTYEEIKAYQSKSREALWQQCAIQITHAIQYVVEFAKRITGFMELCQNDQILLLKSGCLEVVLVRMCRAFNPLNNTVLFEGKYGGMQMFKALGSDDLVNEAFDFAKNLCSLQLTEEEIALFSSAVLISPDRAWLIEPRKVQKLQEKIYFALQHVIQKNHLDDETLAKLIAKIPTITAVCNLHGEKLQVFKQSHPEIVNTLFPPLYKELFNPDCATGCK
# How it was run: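 Read-out is reporter mRNA induction, quantified by RT-PCR with fluorescent capillary electrophoresis, 24 h post-dose in transiently transfected HepG2 expressing exogenous NR-Gal4 chimera. Activity fitted upward versus DMSO.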
# [6] = molecular target: Retinoic acid receptor RXR-alpha (Homo sapiens) (UniProt P19793); test: ATG_RXRa_TRANS: Attagene TRANS-FACTORIAL HepG2 Assay for human Retinoid X Receptor alpha (RXRa) (AID 2283012; active = hit-call score of the fitted dose curve at least 0.9, where 1 is the maximum)
# Retinoic acid receptor RXR-alpha (Homo sapiens), sequence (P19793 whole entry, looked up, the tested form may be a part): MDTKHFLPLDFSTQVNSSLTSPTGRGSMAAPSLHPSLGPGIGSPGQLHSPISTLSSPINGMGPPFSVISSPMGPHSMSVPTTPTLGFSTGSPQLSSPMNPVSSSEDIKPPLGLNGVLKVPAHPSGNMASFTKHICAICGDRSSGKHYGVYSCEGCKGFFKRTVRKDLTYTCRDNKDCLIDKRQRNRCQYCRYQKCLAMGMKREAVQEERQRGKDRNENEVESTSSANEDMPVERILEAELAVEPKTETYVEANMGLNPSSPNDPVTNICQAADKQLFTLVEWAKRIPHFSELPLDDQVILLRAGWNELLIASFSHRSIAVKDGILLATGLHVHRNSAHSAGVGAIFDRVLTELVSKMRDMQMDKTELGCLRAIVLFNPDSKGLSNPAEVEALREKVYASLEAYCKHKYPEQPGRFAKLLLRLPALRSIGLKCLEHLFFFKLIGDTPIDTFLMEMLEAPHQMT
# How it was run: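 TRANS format reporting activity of exogenous RXRa-Gal4 chimera in transiently transfected HepG2, 24 h exposure. Reporter transcripts quantified by RT-PCR with capillary electrophoresis, with gain of signal scored relative to DMSO.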
# [7] = molecular target: human Thyroid Receptor alpha (THRa1), THRA (gene 7067) (UniProt P10827); test: ATG_THRa1_TRANS: Attagene TRANS-FACTORIAL HepG2 Assay for human Thyroid Receptor alpha (THRa1) (AID 2283014; active = hit-call score of the fitted dose curve at least 0.9, where 1 is the maximum)
# human Thyroid Receptor alpha (THRa1), THRA (gene 7067), sequence (P10827 whole entry, looked up, the tested form may be a part): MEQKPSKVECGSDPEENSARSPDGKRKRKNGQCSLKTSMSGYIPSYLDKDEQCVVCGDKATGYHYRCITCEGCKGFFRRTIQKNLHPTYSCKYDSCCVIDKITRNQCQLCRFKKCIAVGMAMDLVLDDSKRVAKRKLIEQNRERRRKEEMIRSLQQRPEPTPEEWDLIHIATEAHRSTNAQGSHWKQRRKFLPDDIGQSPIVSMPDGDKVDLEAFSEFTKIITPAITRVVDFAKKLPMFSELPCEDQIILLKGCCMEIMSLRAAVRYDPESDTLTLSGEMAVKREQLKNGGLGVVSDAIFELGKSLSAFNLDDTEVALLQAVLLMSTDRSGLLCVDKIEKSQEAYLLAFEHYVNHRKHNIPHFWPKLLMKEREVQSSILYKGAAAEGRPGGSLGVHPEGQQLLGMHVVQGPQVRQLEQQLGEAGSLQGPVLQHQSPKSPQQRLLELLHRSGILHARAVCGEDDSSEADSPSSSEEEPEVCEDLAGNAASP
# How it was run: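 Reporter transcript induction, read by capillary electrophoresis of 6-FAM-labelled RT-PCR products, reflects activity of a transfected THRa1-Gal4 fusion in HepG2 liver cells. Cells were dosed for 24 h; activity was fitted in the positive direction against DMSO.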
# [8] = read-out: E-selectin (Homo sapiens) (UniProt P16581); test: BSK_3C_Eselectin: BioMAP Diversity Plus: 3C Assay for Eselectin Biomarker Activity (AID 2283015); conditions: primary human endothelial cells (HUVEC); actives raise or lower the signal;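 as to outcome: cell surface E-selectin protein quantified by ELISA 24 h after dosing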
# How it was run: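 ELISA read-out of E-selectin on endothelial monolayers after 24 h chemical treatment. Human umbilical vein primary cells served as the system, with DMSO defining baseline activity for bidirectional fitting.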
# [9] = read-out: Interleukin-1 alpha (IL1a), IL1A (gene 3552); test: BSK_BE3C_IL1a: BioMAP Diversity Plus: BE3C Assay for Interleukin-1 alpha (IL1a) Biomarker Activity (AID 2283016); conditions: primary human bronchial epithelial cells; actives raise or lower the signal
# How it was run: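 IL-1a measured by ELISA after 24 h treatment of human primary bronchial epithelial cells, with gain or loss of signal fitted versus DMSO. Parallel cultures stained with SRB gauge overt cytotoxicity.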
# [10] = read-out: Monocyte Chemoattractant Protein-1 (MCP1), CCL2 (gene 6347); test: BSK_3C_MCP1: BioMAP Diversity Plus: 3C Assay for Monocyte Chemoattractant Protein-1 (MCP1) Biomarker Activity (AID 2283017); conditions: primary human endothelial cells (HUVEC); actives raise or lower the signal
# How it was run: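 ELISA read-out of MCP-1 from human umbilical vein endothelial cell cultures harvested 24 h post-dosing. Gain or loss of signal was fitted relative to DMSO.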
# [11] = read-out: Monocyte Chemoattractant Protein-1 (MCP1), CCL2 (gene 6347); test: BSK_4H_MCP1: BioMAP Diversity Plus: 4H Assay for Monocyte Chemoattractant Protein-1 (MCP1) Biomarker Activity (AID 2283018); conditions: primary human endothelial cells (HUVEC); actives raise or lower the signal
# How it was run: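 ELISA of MCP-1 (CCL2) 24 h after chemical dosing of HUVEC in the BioMAP 4H system. Gain or loss versus DMSO fitted; parallel SRB staining (560 nm) tracked overt cytotoxicity.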
# [12] = read-out: Human Leukocyte Antigen - DR isotype (HLADR), HLA-DRA (gene 3122); test: BSK_3C_HLADR: BioMAP Diversity Plus: 3C Assay for Human Leukocyte Antigen - DR isotype (HLADR) Biomarker Activity (AID 2283019); conditions: primary human endothelial cells (HUVEC); actives raise or lower the signal;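 as to outcome: ELISA of cell-surface HLA-DR on HUVEC 24 h after dosing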
# How it was run: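 ELISA readout of surface HLA-DR on human umbilical vein endothelium, taken 24 h after chemical treatment. Gain- and loss-of-signal were both fitted relative to DMSO.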
# [13] = read-out: Interleukin-8 (IL8), CXCL8 (gene 3576); test: BSK_3C_IL8: BioMAP Diversity Plus: 3C Assay for Interleukin-8 (IL8) Biomarker Activity (AID 2283020); conditions: primary human endothelial cells (HUVEC); actives raise or lower the signal
# How it was run: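 IL-8 was measured by ELISA in HUVEC cultures 24 h after chemical dosing, with gain or loss of signal fitted relative to DMSO. Parallel SRB total-protein staining tracked overt cytotoxicity.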
# [14] = read-out: Monokine induced gamma interferon (MIG), CXCL9 (gene 4283); test: BSK_3C_MIG: BioMAP Diversity Plus: 3C Assay for Monokine induced gamma interferon (MIG) Biomarker Activity (AID 2283021); conditions: primary human endothelial cells (HUVEC); actives raise or lower the signal;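 as to AC50: MIG protein level measured by immunoassay in the treated endothelial cultures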
# How it was run: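 ELISA measurement of MIG in human umbilical vein endothelial cells 24 h after treatment. Cytotoxicity tracked by SRB staining in parallel cultures; gain or loss of signal fitted relative to DMSO.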
# [15] = molecular target: human Vitamin D Receptor (VDR), VDR (gene 7421) (UniProt P11473); test: ATG_VDR_TRANS: Attagene TRANS-FACTORIAL HepG2 Assay for human Vitamin D Receptor (VDR) (AID 2283022; active = hit-call score of the fitted dose curve at least 0.9, where 1 is the maximum)
# human Vitamin D Receptor (VDR), VDR (gene 7421), sequence (P11473 whole entry, looked up, the tested form may be a part): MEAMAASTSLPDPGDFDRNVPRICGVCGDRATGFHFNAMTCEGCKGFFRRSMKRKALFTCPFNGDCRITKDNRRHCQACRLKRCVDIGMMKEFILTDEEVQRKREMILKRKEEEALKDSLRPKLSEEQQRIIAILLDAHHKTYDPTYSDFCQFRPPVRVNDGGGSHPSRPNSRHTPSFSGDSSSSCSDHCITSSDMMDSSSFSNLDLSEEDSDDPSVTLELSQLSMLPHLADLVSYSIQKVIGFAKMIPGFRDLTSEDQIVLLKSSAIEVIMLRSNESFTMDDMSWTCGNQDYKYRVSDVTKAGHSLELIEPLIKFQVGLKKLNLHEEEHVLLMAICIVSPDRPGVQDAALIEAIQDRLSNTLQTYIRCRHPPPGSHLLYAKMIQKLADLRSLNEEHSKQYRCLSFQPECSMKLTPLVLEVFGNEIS
# How it was run: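 Steps: transfect HepG2 with GAL4-UAS-driven reporter constructs; dose compounds 24 h; isolate RNA, reverse-transcribe, PCR-amplify with 6-FAM-labelled primer extension and HpaI digestion; quantify fragments by capillary electrophoresis relative to DMSO.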
# [16] = molecular target: human Retinoic Acid Receptor beta (RARb), RARB (gene 5915) (UniProt P10826); test: ATG_RARb_TRANS: Attagene TRANS-FACTORIAL HepG2 Assay for human Retinoic Acid Receptor beta (AID 2283004; active = hit-call score of the fitted dose curve at least 0.9, where 1 is the maximum)
# How it was run: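 Transient transfection of HepG2 with multiple reporter units → chemical dosing, 24 h → total RNA isolation → RT with oligo(dT) → reporter-specific PCR, 6-FAM primer extension, HpaI digest → capillary electrophoresis. Positive direction vs DMSO control.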
# [17] = molecular target: human Retinoic Acid Receptor gamma (RARg), RARG (gene 5916) (UniProt P13631); test: ATG_RARg_TRANS: Attagene TRANS-FACTORIAL HepG2 Assay for human Retinoic Acid Receptor gamma (RARg) (AID 2283009; active = hit-call score of the fitted dose curve at least 0.9, where 1 is the maximum)
# human Retinoic Acid Receptor gamma (RARg), RARG (gene 5916), sequence (P13631 whole entry, looked up, the tested form may be a part): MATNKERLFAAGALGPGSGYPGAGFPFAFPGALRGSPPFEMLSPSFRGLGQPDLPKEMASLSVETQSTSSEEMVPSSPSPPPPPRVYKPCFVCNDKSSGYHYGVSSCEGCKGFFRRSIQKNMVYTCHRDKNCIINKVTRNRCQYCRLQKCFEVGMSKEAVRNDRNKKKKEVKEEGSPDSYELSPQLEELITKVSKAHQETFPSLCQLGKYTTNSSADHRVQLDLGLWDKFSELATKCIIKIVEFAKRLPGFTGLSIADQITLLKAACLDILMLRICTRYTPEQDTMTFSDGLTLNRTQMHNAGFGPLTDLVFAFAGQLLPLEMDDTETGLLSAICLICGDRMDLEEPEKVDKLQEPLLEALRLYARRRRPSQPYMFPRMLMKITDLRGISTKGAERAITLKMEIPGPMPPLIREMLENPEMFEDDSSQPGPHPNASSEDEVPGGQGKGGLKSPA
# How it was run: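 Transactivation of exogenous RARg-Gal4 fusion measured as reporter transcript induction after 24 h in transfected HepG2 cells. RNA reverse-transcribed, amplified, fluorescently labeled and resolved by capillary electrophoresis; increase relative to DMSO.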
# [18] = molecular target: human Retinoid X Receptor beta (RXRb), RXRB (gene 6257) (UniProt P28702); test: ATG_RXRb_TRANS: Attagene TRANS-FACTORIAL HepG2 Assay for human Retinoid X Receptor beta (RXRb) (AID 2283013; active = hit-call score of the fitted dose curve at least 0.9, where 1 is the maximum)
# human Retinoid X Receptor beta (RXRb), RXRB (gene 6257), sequence (P28702 whole entry, looked up, the tested form may be a part): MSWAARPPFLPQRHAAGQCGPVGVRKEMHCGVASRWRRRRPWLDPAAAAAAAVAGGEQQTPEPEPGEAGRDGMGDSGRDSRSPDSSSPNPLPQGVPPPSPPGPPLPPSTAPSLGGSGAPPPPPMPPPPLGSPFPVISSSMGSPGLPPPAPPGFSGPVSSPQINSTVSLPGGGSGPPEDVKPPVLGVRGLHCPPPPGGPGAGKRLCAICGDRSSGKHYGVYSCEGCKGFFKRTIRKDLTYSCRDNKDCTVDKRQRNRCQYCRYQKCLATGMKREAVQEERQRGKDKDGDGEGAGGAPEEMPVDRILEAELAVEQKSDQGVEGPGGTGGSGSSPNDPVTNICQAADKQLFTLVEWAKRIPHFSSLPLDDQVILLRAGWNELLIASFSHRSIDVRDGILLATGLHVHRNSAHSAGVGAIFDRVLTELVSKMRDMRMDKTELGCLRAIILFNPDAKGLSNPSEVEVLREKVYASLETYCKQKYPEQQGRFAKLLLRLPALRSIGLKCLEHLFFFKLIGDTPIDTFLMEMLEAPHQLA
# How it was run: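 Readout is reporter transcript induction after 24 h dosing. It is measured by RT-PCR of total RNA followed by fluorescent capillary electrophoresis. HepG2 liver cells carry transfected multiple reporter units driven by an exogenous RXRb-Gal4 fusion; activity is relative to DMSO.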
# [19] = molecular target: Retinoic acid receptor alpha (Homo sapiens) (UniProt P10276); test: ATG_RARa_TRANS: Attagene TRANS-FACTORIAL HepG2 Assay for human Retinoic Acid Receptor alpha (RARa) (AID 2283005; active = hit-call score of the fitted dose curve at least 0.9, where 1 is the maximum)
# How it was run: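 HepG2 cells transiently transfected with multiple reporter units expressing chimeric RARα-GAL4 fusion, with GAL4-UAS-driven reporters. After 24 h compound exposure, reporter mRNA induction quantified by RT-PCR and capillary electrophoresis with fluorescent labeling; gain-of-signal fitted relative to DMSO control.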
# [20] = molecular target: human RAR-related Orphan Receptor gamma (RORg), RORC (gene 6097) (UniProt P51449); test: ATG_RORg_TRANS: Attagene TRANS-FACTORIAL HepG2 Assay for human RAR-related Orphan Receptor gamma (RORg) (AID 2283011; active = hit-call score of the fitted dose curve at least 0.9, where 1 is the maximum)
# human RAR-related Orphan Receptor gamma (RORg), RORC (gene 6097), sequence (P51449 whole entry, looked up, the tested form may be a part): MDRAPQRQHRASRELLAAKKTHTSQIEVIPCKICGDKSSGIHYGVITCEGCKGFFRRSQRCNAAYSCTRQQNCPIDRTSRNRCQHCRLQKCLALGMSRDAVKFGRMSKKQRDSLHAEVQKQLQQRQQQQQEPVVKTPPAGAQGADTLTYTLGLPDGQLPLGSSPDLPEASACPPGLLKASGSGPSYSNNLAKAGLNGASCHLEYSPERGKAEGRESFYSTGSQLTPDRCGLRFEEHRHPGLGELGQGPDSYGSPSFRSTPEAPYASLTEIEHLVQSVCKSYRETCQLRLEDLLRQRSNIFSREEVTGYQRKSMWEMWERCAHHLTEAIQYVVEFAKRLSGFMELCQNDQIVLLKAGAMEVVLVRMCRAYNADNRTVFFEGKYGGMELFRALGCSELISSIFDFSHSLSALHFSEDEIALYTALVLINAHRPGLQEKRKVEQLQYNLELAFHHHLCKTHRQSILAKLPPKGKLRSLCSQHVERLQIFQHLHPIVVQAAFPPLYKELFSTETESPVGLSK
# How it was run: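 First, HepG2 liver cells were transfected with GAL4-UAS-driven reporter constructs and the RORg-Gal4 fusion. Next, they were treated with chemical for 24 h. Finally, reporter mRNA was quantified by RT-PCR and capillary electrophoresis, with upward activity fitted against DMSO.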
# E-selectin (Homo sapiens), sequence (P16581 whole entry, looked up): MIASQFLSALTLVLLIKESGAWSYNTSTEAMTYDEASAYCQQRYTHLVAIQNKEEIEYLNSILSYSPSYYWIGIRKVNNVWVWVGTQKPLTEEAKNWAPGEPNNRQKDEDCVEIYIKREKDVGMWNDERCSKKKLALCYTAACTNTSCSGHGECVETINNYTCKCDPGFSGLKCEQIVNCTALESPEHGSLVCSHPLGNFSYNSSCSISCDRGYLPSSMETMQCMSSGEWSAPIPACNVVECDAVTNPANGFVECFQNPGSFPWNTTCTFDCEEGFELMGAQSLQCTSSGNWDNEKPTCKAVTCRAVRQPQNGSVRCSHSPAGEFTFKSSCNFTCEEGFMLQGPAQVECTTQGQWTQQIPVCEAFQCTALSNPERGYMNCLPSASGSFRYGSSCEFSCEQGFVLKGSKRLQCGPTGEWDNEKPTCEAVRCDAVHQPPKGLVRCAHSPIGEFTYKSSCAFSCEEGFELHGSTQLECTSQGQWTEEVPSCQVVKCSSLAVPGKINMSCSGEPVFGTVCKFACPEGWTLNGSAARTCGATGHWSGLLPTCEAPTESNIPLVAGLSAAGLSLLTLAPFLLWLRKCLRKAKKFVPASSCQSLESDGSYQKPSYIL
smiles,measurement,setting,value
O=c1oc2ccccc2c(O)c1C(CC(O)c1ccc(-c2ccc(Br)cc2)cc1)c1ccccc1 (stereo not given),AC50,[1],27.2 µM (active)
same,AC50,[2],6.58 µM (active)
same,AC50,[3],3.95 µM (active) and 676 nM (active)
same,AC50,[4],5.19 µM (active) and 7.74 µM (active)
same,outcome,[5],inactive
same,outcome,[6],inactive
same,outcome,[7],inactive
same,AC50,[8],19.1 µM (active)
same,AC50,[9],5.31 µM (active)
same,AC50,[10],10.5 µM (active)
same,AC50,[11],1.47 µM (active)
same,AC50,[12],8.28 µM (active)
same,outcome,[13],inactive
same,AC50,[14],31.2 µM (active)
same,outcome,[15],inactive
CCCCCCCCCCCCc1cccc(S(=O)(=O)O)c1,outcome,[1],inactive
same,outcome,[16],inactive
same,outcome,[2],inactive
same,outcome,[4],inactive
same,outcome,[17],inactive
same,AC50,[18],30 µM (active)
same,outcome,[8],inactive
same,AC50,[9],27.2 µM (active)
same,outcome,[10],inactive
same,outcome,[11],inactive
same,outcome,[12],inactive
same,outcome,[13],inactive
same,outcome,[14],inactive
Nc1ccc(N)cc1,outcome,[1],inactive
same,outcome,[19],inactive
same,outcome,[2],inactive
same,outcome,[3],inactive
same,outcome,[17],inactive
same,outcome,[5],inactive
same,outcome,[20],inactive
same,outcome,[6],inactive
same,outcome,[7],inactive
same,outcome,[9],inactive
same,outcome,[10],inactive
same,outcome,[11],inactive
same,outcome,[12],inactive
same,outcome,[13],inactive
same,outcome,[14],inactive
same,outcome,[15],inactive
Oc1c(Cl)cc(Cl)cc1Cl,outcome,[1],inactive
same,outcome,[2],inactive
same,AC50,[3],42.5 µM (active)
same,outcome,[4],inactive
same,outcome,[20],inactive
same,outcome,[7],inactive
same,outcome,[9],inactive
same,outcome,[10],inactive
same,outcome,[11],inactive
same,outcome,[12],inactive
same,outcome,[13],inactive
